Assay results: PubChem BioAssay (NCATS)
Inconclusive results are not listed. Calls of active or inactive are those of the source. Calls come from the whole dose curve; as a rule, active = well fitted curve in the direction sought with a large enough effect; inconclusive = small, poorly fitted or top-dose-only effect, or another doubt; inactive = no such curve, though single readings can be large; an effect the other way counts as inactive or inconclusive.

Columns and labels:
[1] = qHTS for Inhibitors of Plasmodium falciparum (DD2) proliferation (AID 504314);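 note: parasite DNA measured by SYBR Green fluorescence after red cell lysis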
How it was run: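 Parasite proliferation measured as SYBR Green signal from Plasmodium DNA, mature erythrocytes lacking DNA. 72 h incubation, 37C; activity scaled between vehicle and 0.29 uM artemisinin, with correction from vehicle-only plates.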

[2] = qHTS for Inhibitors of Plasmodium falciparum (GB4) proliferation (AID 504315); note: nearly all actives have a fitted effect of over 50% in size
How it was run: (§1)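 Parasite growth measured as SYBR Green DNA fluorescence (ex 485, em 535 nm) after overnight lysis following 72 h culture at 37 °C, 0.3% parasitemia, 2.5% hematocrit. Values normalized against DMSO and 0.29 uM artemisinin controls, with plate-stack correction.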

[3] = qHTS for Inhibitors of Plasmodium falciparum (CP250) proliferation (AID 504320)
How it was run: as §1

[4] = qHTS for Inhibitors of Plasmodium falciparum (HB3) proliferation (AID 504318); note: nearly all actives have a fitted effect of over 60% in size
How it was run: as §1

Measured: Potency

COC(=O)C1=C(C(=O)OC)[C@@H]2N(Cc3ccccc3)c3ccccc3[C@@]23C[C@@H](C(=O)OC)N(C(=O)COCc2ccccc2)C3=N1
inactive: [1] | [2] | [3]

COc1cccc([C@@H]2Oc3ccc(Br)cc3C(=O)[C@@H]2OC(=O)Nc2ccc(OC(F)F)cc2)c1
inactive: [1] | [2] | [3]

C=CCN1c2ccccc2[C@]23C[C@@H](C(=O)OC)N(C(=O)c4cc(C)oc4C)C2=NC(C(=O)OC)=C(C(=O)OC)[C@H]13
inactive: [1] | [2] | [3]

C=CCNC(=O)N1CCc2nc(COc3ccccc3)c3c(c2C1)CO[C@@H](C)C3
inactive: [1] | [2] | [4] | [3]

COC(=O)C1=C(C(=O)OC)[C@@H]2N(C)c3ccccc3[C@@]23C[C@@H](C(=O)OC)N(S(=O)(=O)c2ccc(OC)cc2)C3=N1
inactive: [1] | [2] | [3]

C=CCN1c2ccccc2[C@]23C[C@@H](C(=O)OC)N(S(=O)(=O)c4cccs4)C2=NC(C(=O)OC)=C(C(=O)OC)[C@H]13
inactive: [1] | [2] | [3]

COc1cccc([C@@H]2Oc3ccc(Br)cc3C(=O)[C@@H]2OC(=O)Nc2cc(OC)c(OC)c(OC)c2)c1
inactive: [1] | [2] | [4] | [3]

O=C(NS(=O)(=O)c1ccc(F)cc1)O[C@@H]1C(=O)c2cc(Br)ccc2O[C@H]1c1ccc2c(c1)OCO2
inactive: [1] | [2] | [3]

COC(=O)N[C@@H](c1cccc(C)c1)C(C(C)=O)C(=O)OC (some centres not stated)
inactive: [1] | [2] | [4] | [3]

C[C@@H](c1ccccc1)N1C(=O)[C@@H]2[C@H]3[C@H](O)[C@H](O)CC(=NNC(=O)OCc4ccccc4)[C@@H]3CC[C@H]2C1=O
inactive: [1] | [2] | [3]

COC(=O)CC=C[C@@H](C)[C@H](OC)c1cc(F)ccc1Br
inactive: [1] | [2] | [4] | [3]

C[C@H]1Cc2c(-c3ccccc3)nc3c(c2CO1)CN(C(=O)c1cc(I)ccc1F)CC3
inactive: [1] | [2] | [4] | [3]

CCOC(=O)CN1C(=O)N[C@@H](CCc2ccccc2)[C@@H](C(=O)OC)[C@H]1C
inactive: [1] | [2] | [4] | [3]

C=CCN1c2ccccc2[C@]23C[C@@H](C(=O)OC)N(S(=O)(=O)c4ccc(C#N)cc4)C2=NC(C(=O)OC)=C(C(=O)OC)[C@H]13
inactive: [1] | [2] | [3]

CCCCS(=O)(=O)N1C2=NC(C(=O)OC)=C(C(=O)OC)[C@@H]3N(C)c4ccccc4[C@]23C[C@H]1C(=O)OC
inactive: [1] | [2] | [3]

COC(=O)C1=C(C(=O)OC)[C@@H]2N(C)c3ccccc3[C@@]23C[C@@H](C(=O)OC)N(S(=O)(=O)c2c(C)noc2C)C3=N1
inactive: [1] | [2] | [3]

CC#CCN1c2ccccc2[C@]23CCC(=O)N(CCCOC(C)C)C2=NC(C(=O)OC)=C(C(=O)OC)[C@H]13
inactive: [1] | [2] | [3]

CCOC(=O)CN1C(=O)N[C@@H](c2cccc(C(F)(F)F)c2)C(C(C)=O)=C1C
inactive: [1] | [2] | [3]

COC(=O)CCC(=O)OC1(C)C(=O)C=C2C=C(C3CC3)N(c3ccc(OC)cc3)C=C2C1=O (configuration not stated)
inactive: [1] | [2] | [3]

COC(=O)C1=C(C(=O)OC)[C@@H]2N(C)c3ccccc3[C@@]23C[C@@H](C(=O)OC)N(S(=O)(=O)c2cccs2)C3=N1
inactive: [1] | [2] | [3]

COCCN1C(=O)N[C@@H](c2cccc(F)c2)C(C(=O)OC)=C1C
inactive: [1] | [2] | [4] | [3]

O=C(C=Cc1ccc2c(c1)OCO2)c1ccccc1
inactive: [1] | [2] | [4] | [3]

COC(=O)CCC(=O)OC1(C)C(=O)C2=CN(CCCCO)C(c3ccc(OC)cc3)=CC2=C(Br)C1=O (configuration not stated)
inactive: [1] | [2] | [4] | [3]

CC(C)CON=C1C[C@@H](O)[C@@H](O)[C@@H]2[C@H]3C(=O)N(C4CCCCC4)C(=O)[C@@H]3CC[C@H]12
inactive: [1] | [2] | [4] | [3]

COC(=O)C1(C(=O)OC)CC(CO)C(=O)[C@@H]1c1ccccc1 (some centres not stated)
inactive: [1] | [2] | [4]

COC(=O)CCC(=O)OC1(C)C(=O)C=C2C=C(C3CC3)N(c3ccccc3)C=C2C1=O (configuration not stated)
inactive: [1] | [2] | [4]

CCCCc1nc2c(c3c1C[C@H](C)OC3)CN(C(=O)c1cc(I)ccc1F)CC2
inactive: [1] | [2] | [3]

C[C@@H]1C[C@](C)(C(=O)c2ccc3ccccc3c2)C=C1c1ccc2ccccc2c1
inactive: [1] | [2] | [3]

C[C@H]1Cc2c(COc3ccccc3)nc3c(c2CO1)CN(S(=O)(=O)c1ccc(C#N)cc1)CC3
inactive: [1] | [2] | [3]

C[C@H]1Cc2c(COc3ccccc3)nc3c(c2CO1)CN(C(=O)Cc1cccs1)CC3
inactive: [1] | [2] | [3]

COC/C=C/C1=CC2=CC(=O)C(C)(OC(=O)c3cnc4ccccc4n3)C(=O)C2=CN1Cc1ccc2c(c1)OCO2 (configuration not stated)
inactive: [1] | [2] | [3]

COC/C=C/C1=CC2=CC(=O)C(C)(OC(=O)c3cnc4ccccc4n3)C(=O)C2=CN1CCOC (configuration not stated)
inactive: [1] | [2] | [4] | [3]
